ChEMBL document CHEMBL3988442, “University of Dundee, Small-Polar-MMV Screening Library” (2021)
For some assays here: Results with a measured potency or affinity are listed apart.

Columns and labels:
[1] = target: T1, Methionyl-tRNA synthetase, putative (Leishmania donovani (strain BPK282A1)) (UniProt E9BF75); assay: Leishmania donovani Methionine tRNA synthetase (LdMetRS):v7. Dose response assay; type: functional; set-up: conc 80 nM, time 150 minutes
T1 sequence (whole entry): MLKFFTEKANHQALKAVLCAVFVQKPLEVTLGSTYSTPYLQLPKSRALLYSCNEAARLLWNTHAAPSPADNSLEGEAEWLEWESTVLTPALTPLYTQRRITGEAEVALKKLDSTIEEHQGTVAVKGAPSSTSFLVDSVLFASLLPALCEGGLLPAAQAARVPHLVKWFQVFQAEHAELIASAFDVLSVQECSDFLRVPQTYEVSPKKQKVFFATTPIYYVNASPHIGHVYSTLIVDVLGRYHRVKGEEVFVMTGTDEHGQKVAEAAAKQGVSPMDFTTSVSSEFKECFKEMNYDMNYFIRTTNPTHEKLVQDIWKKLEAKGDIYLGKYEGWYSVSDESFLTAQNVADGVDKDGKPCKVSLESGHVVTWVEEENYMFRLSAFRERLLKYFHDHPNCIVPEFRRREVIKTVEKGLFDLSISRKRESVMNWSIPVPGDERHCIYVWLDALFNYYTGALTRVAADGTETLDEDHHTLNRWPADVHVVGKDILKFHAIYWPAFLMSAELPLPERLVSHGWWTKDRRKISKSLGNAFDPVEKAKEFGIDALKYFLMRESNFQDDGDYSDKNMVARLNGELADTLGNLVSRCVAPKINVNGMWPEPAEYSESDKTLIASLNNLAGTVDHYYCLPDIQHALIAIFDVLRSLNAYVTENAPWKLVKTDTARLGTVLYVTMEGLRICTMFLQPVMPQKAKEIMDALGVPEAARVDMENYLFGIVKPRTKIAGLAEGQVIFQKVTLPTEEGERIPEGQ

[2] = target: Protein translocase subunit SecA (Escherichia coli (strain K12)) (UniProt P10408); assay: Assay to Identify E. coli SecA ATPase Inhibitors; type: functional; set-up: scale not given: direction of the effect not stated beside the values; details: 30 µM
[3] = target: T2, Ubiquitin-activating enzyme e1, putative (Leishmania donovani (strain BPK282A1)) (UniProt E9BSI1); assay: Leishmania donovani Ubiquitin Activating Enzyme (LdE1); type: functional; set-up: scale not given: direction of the effect not stated beside the values; details: 30 µM
T2 sequence (whole entry): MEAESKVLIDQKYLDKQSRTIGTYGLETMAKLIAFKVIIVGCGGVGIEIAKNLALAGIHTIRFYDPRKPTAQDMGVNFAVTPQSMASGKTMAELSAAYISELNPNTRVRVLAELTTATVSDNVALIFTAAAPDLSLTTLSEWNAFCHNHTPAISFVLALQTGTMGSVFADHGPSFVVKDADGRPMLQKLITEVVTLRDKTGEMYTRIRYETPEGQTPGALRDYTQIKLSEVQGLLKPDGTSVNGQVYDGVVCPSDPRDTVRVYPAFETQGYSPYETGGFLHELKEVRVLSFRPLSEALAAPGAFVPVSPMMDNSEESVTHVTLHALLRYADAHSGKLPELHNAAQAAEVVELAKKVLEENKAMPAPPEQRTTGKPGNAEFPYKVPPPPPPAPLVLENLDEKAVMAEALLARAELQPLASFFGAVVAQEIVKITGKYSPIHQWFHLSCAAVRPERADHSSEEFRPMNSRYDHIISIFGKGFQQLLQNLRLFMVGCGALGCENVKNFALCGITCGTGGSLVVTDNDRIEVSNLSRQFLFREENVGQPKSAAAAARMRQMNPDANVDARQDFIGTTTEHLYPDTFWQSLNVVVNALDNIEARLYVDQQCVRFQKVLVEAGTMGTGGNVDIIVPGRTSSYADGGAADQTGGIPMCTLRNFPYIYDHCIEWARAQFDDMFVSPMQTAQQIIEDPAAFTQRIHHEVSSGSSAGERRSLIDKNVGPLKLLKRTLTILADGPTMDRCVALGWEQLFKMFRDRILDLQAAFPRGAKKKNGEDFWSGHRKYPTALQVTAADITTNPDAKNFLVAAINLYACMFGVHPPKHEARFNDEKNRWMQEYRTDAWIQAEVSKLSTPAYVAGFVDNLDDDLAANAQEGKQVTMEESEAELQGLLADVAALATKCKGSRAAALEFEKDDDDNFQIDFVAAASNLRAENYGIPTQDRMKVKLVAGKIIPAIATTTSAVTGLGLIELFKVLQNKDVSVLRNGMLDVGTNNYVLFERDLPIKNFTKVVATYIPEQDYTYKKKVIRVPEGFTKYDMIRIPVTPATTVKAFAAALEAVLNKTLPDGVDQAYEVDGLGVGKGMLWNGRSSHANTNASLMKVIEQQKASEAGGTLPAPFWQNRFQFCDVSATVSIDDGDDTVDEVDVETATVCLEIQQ

[4] = target: AMP-activated protein kinase, AMPK (Homo sapiens) (UniProt P54646+O43741+P54619+Q9UGJ0+Q9Y478+Q13131+Q9UGI9); assay: AMP-dependent Kinase enzyme assay. An in vitro enzyme assay that detects ADP turnover that is directly proportional to AMPK activity. This uses naive AMPK that is activated during the assay with MK-8722; type: functional; set-up: scale not given: direction of the effect not stated beside the values; details: 30 µM
[5] = target: Sialic acid-binding Ig-like lectin 9 (Homo sapiens) (UniProt Q9Y336); assay: Hs-Siglec9 ALPHAscreen SOP 20170721; set-up: scale not given: direction of the effect not stated beside the values; details: 10 µM
Trypanosoma cruzi = assay: Trypanosoma cruzi phosphomannomutase and mannose-1-phosphate guanylyltransferase assay; type: functional; set-up: scale not given: direction of the effect not stated beside the values; details: 10 µM
[6] = target: T3, Arginase-2, mitochondrial (Homo sapiens) (UniProt P78540); assay: in vitro enzyme assay to detect the production of urea directly proportional to the activity of Arginase II; type: functional; set-up: scale not given: in the data most compounds retested in dose-response had high values
T3 sequence (whole entry): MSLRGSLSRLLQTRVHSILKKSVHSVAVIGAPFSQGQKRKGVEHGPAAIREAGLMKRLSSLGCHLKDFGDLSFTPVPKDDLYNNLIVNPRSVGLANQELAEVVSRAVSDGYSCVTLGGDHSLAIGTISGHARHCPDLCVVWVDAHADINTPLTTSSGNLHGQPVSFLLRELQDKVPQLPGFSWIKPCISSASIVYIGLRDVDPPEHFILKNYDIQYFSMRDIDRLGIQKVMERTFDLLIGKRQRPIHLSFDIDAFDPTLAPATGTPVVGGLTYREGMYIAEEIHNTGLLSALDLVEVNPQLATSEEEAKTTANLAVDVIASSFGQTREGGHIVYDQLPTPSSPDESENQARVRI

[7] = target: T4, Proteasome subunit beta (Trypanosoma cruzi) (UniProt O96673); assay: Trypanosoma cruzi proteasome chymotrypsin-like activity (TcProtChymo) assay.; type: functional; set-up: scale not given: in the data most compounds retested in dose-response had high values; details: 9.37 µM
T4 sequence (whole entry): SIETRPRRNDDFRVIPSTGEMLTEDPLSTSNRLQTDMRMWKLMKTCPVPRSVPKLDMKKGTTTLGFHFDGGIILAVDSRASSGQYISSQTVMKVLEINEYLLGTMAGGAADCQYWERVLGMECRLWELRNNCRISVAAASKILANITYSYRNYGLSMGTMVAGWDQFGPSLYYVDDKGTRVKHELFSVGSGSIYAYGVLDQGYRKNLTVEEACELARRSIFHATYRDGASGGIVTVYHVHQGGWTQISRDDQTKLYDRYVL

Homo sapiens = species on record: Homo sapiens; assay: To identify inhibition of the IFN signalling (Jak-Stat) pathway via expression of an eGFP reporter gene under the control of an IFN-stimulated response element (ISRE) containing MxA promoter.; type: functional; set-up: scale not given: direction of the effect not stated beside the values; details: 30 µM
[8] = target: T5, Tyrosyl-tRNA synthetase, putative (Trypanosoma cruzi (strain CL Brener)) (UniProt Q4DSP6); assay: Trypanosoma cruzi tyrosyl tRNA synthetase (TcYRS) _High Tyrosine SOP; type: functional; set-up: scale not given: in the data most compounds retested in dose-response had high values; details: 30 µM
T5 sequence (whole entry): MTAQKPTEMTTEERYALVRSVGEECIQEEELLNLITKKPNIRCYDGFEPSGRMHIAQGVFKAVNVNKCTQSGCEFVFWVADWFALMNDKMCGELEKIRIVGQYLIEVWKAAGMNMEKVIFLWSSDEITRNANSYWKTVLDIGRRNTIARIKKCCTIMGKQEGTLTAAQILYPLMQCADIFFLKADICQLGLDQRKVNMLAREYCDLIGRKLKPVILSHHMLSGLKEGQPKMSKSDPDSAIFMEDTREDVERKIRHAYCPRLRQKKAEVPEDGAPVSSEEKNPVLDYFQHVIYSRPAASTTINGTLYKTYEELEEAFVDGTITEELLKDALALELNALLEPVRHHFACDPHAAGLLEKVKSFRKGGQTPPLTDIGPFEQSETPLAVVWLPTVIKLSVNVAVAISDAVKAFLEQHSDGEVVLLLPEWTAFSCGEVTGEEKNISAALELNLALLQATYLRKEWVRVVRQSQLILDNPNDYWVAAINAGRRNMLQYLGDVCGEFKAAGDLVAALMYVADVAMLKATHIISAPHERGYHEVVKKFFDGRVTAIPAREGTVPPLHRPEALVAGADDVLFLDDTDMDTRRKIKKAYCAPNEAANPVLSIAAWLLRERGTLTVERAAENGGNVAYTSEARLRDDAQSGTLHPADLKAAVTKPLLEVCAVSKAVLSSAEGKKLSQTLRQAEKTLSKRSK

[9] = target: T5, Tyrosyl-tRNA synthetase, putative (Trypanosoma cruzi (strain CL Brener)); assay: Trypanosoma cruzi tyrosyl tRNA synthetase (TcYRS) SOP; type: functional; set-up: scale not given: direction of the effect not stated beside the values; details: 30 µM
[10] = target: Chromo domain-containing protein 1 (Saccharomyces cerevisiae (strain ATCC 204508 / S288c) (Baker's yeast)) (UniProt P32657); assay: ScCHD-1 Enzyme Inhibition Assay; type: functional; set-up: scale not given: in the data most compounds retested in dose-response had high values; details: 30 µM
Sequence of Chromo domain-containing protein 1 (Saccharomyces cerevisiae (strain ATCC 204508 / S288c) (Baker's yeast)) (P32657 whole entry, the tested form may be a part): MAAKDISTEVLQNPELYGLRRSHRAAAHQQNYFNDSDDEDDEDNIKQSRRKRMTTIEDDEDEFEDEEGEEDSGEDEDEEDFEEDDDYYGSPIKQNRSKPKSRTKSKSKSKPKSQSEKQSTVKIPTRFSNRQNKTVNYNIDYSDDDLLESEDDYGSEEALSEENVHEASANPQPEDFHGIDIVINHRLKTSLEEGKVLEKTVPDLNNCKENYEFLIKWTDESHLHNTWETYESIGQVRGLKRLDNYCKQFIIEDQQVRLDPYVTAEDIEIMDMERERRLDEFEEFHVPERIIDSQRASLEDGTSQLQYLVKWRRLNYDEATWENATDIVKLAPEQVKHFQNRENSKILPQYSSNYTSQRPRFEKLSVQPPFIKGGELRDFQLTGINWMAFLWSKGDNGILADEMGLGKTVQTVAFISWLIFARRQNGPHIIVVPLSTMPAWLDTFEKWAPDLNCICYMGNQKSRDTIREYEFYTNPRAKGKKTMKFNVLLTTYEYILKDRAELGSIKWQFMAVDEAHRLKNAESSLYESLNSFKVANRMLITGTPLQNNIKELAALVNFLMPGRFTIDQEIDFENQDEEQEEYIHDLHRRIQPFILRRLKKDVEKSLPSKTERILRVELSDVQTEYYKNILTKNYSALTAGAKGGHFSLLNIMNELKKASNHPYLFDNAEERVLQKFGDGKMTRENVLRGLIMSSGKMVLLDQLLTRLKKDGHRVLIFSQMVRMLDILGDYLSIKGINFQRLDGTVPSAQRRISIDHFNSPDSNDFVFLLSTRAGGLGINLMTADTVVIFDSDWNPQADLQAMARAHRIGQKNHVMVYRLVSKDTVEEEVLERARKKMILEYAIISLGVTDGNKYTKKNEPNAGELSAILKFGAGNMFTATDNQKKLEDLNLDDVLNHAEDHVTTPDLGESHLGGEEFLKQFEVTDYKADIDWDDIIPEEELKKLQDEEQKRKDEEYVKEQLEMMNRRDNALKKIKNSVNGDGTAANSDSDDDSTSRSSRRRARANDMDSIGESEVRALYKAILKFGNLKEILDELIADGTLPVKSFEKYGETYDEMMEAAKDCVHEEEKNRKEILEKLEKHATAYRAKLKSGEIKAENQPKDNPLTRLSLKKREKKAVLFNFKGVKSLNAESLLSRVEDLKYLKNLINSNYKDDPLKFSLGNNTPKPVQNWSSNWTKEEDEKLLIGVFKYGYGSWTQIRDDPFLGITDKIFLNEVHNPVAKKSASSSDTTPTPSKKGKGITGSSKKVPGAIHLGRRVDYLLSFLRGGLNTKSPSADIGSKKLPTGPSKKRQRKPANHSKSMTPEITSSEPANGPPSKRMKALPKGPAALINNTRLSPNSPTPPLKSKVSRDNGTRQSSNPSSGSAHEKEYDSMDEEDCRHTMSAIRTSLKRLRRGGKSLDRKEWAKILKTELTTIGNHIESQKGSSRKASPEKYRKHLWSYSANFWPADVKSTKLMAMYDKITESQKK

Sequence of Sialic acid-binding Ig-like lectin 9 (Homo sapiens) (Q9Y336 whole entry): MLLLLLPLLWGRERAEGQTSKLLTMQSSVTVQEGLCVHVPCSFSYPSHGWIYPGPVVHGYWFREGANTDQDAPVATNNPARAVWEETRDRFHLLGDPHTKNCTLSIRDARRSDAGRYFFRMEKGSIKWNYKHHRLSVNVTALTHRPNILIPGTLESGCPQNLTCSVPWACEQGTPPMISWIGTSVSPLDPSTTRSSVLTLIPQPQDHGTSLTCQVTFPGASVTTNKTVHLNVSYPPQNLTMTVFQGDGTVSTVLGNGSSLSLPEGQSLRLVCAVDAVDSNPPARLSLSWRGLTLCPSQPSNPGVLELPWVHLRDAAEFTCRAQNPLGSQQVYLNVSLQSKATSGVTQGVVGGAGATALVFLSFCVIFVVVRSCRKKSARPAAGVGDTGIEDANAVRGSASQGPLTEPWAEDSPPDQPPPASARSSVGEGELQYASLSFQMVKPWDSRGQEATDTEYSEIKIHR
Sequence of Protein translocase subunit SecA (Escherichia coli (strain K12)) (P10408 whole entry): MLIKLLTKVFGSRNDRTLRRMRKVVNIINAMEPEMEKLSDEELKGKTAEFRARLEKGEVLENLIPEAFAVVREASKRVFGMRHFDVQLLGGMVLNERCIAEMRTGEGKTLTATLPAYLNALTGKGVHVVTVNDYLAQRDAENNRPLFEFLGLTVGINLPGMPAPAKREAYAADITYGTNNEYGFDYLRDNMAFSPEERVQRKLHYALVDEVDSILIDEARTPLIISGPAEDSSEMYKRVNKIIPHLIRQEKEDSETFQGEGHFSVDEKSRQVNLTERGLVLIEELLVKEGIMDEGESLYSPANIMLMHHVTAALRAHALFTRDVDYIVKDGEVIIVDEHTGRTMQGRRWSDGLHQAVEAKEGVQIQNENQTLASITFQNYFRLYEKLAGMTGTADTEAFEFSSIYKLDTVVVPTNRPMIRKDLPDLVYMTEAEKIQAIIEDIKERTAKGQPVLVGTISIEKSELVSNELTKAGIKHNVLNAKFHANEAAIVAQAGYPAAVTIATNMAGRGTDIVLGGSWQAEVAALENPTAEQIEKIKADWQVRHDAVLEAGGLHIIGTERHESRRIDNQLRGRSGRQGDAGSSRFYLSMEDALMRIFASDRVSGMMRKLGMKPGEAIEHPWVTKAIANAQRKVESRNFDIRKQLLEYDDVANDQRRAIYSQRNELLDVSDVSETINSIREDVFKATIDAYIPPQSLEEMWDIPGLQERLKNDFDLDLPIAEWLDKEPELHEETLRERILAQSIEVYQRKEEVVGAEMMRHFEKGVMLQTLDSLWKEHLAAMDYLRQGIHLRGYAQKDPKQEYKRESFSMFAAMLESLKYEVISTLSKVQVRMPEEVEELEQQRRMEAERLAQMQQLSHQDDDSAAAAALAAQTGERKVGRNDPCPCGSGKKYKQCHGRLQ

FC1(F)CCN(Cc2cccnc2)CC12CCN(c1ccccn1)C2 (stereo unspecified)
PXC50 ([1]; MAX_EFFECT 12.14788732): < 4
PXC50 ([1]; MAX_EFFECT 12.35154394): < 4
Percent Effect [2]: -2.18%
Percent Effect [3]: 16.2%
Percent Effect [4]: 5.61%
Percent Effect [5]: -2.07%
Percent Effect (Trypanosoma cruzi): -4.99%
Percent Effect ([6]; 33.3 µM): 17.5%
Percent Effect [7]: 21.4%
Percent Effect (Homo sapiens): 33.7%
Percent Effect [8]: 1.08%
Percent Effect [9]: 12.8%
Percent Effect [10]: -3.06%

CC1CCN(S(=O)(=O)c2cccn(CC(=O)NC3CCCC3)c2=O)CC1
Percent Effect [2]: -2.96%
Percent Effect [3]: 5.48%
Percent Effect [4]: -5.65%
Percent Effect [5]: -2%
Percent Effect (Trypanosoma cruzi): -5.68%
Percent Effect ([6]; 30 µM): 2.7%
Percent Effect ([6]; 33.3 µM): 0.455%
Percent Effect [7]: 17.2%
Percent Effect (Homo sapiens): 4.13%
Percent Effect [8]: 3.23%
Percent Effect [9]: 10%
Percent Effect [10]: -2.6%

Cn1cc(CN2C[C@@H]3COC[C@]3(C(=O)NCc3ccccn3)C2)cn1
Percent Effect [2]: -3.43%
Percent Effect [3]: 5.33%
Percent Effect [4]: 0.406%
Percent Effect [5]: 6.2%
Percent Effect (Trypanosoma cruzi): 0.772%
Percent Effect ([6]; 30 µM): -0.54%
Percent Effect ([6]; 33.3 µM): -54.3%
Percent Effect [7]: 4.62%
Percent Effect (Homo sapiens): -8.11%
Percent Effect [8]: 2.08%
Percent Effect [9]: 2.5%
Percent Effect [10]: -5.35%

Cc1c(C(=O)O)sc2nc(Cc3ccccc3)nc(N)c12
PXC50 ([1]; MAX_EFFECT 1.767676768): < 4
PXC50 ([1]; MAX_EFFECT 2.040816327): < 4
Percent Effect [4]: 4.73%

N#CC1CCCN(c2nc(-c3ccccc3)nc3c2CCNCC3)C1 (stereo unspecified)
PXC50 ([1]; MAX_EFFECT 13.59649123): < 4
PXC50 ([1]; MAX_EFFECT 23.4375): < 4
Percent Effect [2]: -2.62%
Percent Effect [3]: -5.48%
Percent Effect [4]: -0.435%
Percent Effect [5]: 0.626%
Percent Effect (Trypanosoma cruzi): -4.17%
Percent Effect ([6]; 33.3 µM): 2%
Percent Effect [7]: 11.2%
Percent Effect (Homo sapiens): 2.12%
Percent Effect [8]: 4.17%
Percent Effect [9]: 3.7%
Percent Effect [10]: 9.39%

Cc1nc(NCc2nncn2C2CC2)c2c(CC(C)C)csc2n1
PXC50 ([1]; MAX_EFFECT 9.660574413): < 4
PXC50 ([1]; MAX_EFFECT 12.53263708): < 4
Percent Effect [4]: -3.8%
